Assay results from PubChem BioAssay (EPA / NIEHS).
Records with an inconclusive call do not appear. Calls of active or inactive are those of the source. The calls were made as follows, unless noted: active = hit-call score of the fitted dose curve at least 0.9, where 1 is the maximum; inconclusive = response in the unintended direction; inactive = score below 0.9.

Legend:
[1] = CCTE_Deisenroth_AIME_384WELL_CTox_Active: Cytotoxicity Assessment (CTOX) in CCTE's 384-well Estrogen Receptor Transactivation Assay with AIME metabolic competence (metabolism positive), Deisenroth Lab (AID 2284037);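 also: chemicals first conditioned 2 h by alginate-bound induced rat liver S9 before cells; activity means signal loss indicating cell death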
Method in brief: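 Cytotoxicity in VM7Luc4E2 breast cells, 24 hour, measured as protease-substrate fluorescence loss, after 2-hour metabolic conditioning with induced rat hepatic S9 in alginate microspheres. Concentrations 0.002 - 200 uM, 10 points, bidirectional fitting.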

[2] = molecular target: Estrogen receptor (Homo sapiens) (UniProt P03372); assay: CCTE_Deisenroth_AIME_384WELL_LUC_Inactive: CCTE's 384-well Estrogen Receptor Transactivation Assay without AIME metabolic competence (ERTA luciferase; metabolism negative), Deisenroth Lab (AID 2284038);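 also: hits raise estrogen receptor luciferase signal so potencies reflect agonists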
Method in brief: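 Metabolism-negative mode: AIME lids stamped in alginate-water, no hepatic S9. 2 h chemical incubation → medium onto VM7Luc4E2 ERTA, 24 h. Readout luciferase luminescence; gain-of-signal fit vs 17beta-estradiol. Conc. 0.002 - 200 uM.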

[3] = CCTE_Deisenroth_AIME_384WELL_CTox_Inactive: Cytotoxicity Assessment (CTOX) in CCTE's 384-well Estrogen Receptor Transactivation Assay without AIME metabolic competence (metabolism negative), Deisenroth Lab (AID 2284039);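 also: cell viability via live-cell protease substrate cleaved to fluorescent probe; cells exposed 24 h to medium preincubated 2 h with alginate-water beads without S9; loss of fluorescence signal means loss of viability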
Method in brief: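 VM7Luc4E2 cells, metabolism-negative arm: test chemicals (0.002–200 uM, 10 points) pre-incubated 2 h with alginate-water microspheres, then medium transferred to cells for 24 h. Viability read as protease-substrate cleavage to fluorescent probe; loss-of-signal, bidirectional fitting.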

[4] = molecular target: Estrogen receptor (Homo sapiens) (UniProt P03372); assay: CCTE_Deisenroth_AIME_384WELL_LUC_Shift: CCTE's 384-well Estrogen Receptor Transactivation Assay with AIME metabolic competence data shift (ERTA luciferase; difference in metabolism positive and negative), Deisenroth Lab (AID 2284041; active = hit-call score of the fitted dose curve at least 0.9, where 1 is the maximum; inactive = score below 0.9;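 also: shift is response with S9 minus without S9 so positive means metabolism raised ER signal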)
Method in brief: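 Test chemicals (0.002–200 uM, 10-point) were pre-incubated 2 h with alginate microspheres containing phenobarbital/beta-naphthoflavone-induced male Sprague Dawley rat liver S9 or water, then medium was transferred to VM7Luc4E2 cells for 24 h luciferase readout; shift = S9-positive minus S9-negative normalized response.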

[5] = molecular target: Estrogen receptor (Homo sapiens) (UniProt P03372); assay: CCTE_Deisenroth_AIME_96WELL_LUC_Active: CCTE's 96-well Estrogen Receptor Transactivation Assay with AIME metabolic competence (ERTA luciferase; metabolism positive), Deisenroth Lab (AID 2284023)
Method in brief: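 Metabolism-positive mode: induced rat hepatic S9 in alginate microspheres conditions test solutions (0.002 - 200 uM, 10 points) for 2 hours. VM7Luc4E2 ER luciferase reporter cells then exposed 24 h; positive-direction fit against 17beta-estradiol, n=4 typical.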

[6] = molecular target: Estrogen receptor (Homo sapiens) (UniProt P03372); assay: CCTE_Deisenroth_AIME_96WELL_LUC_Inactive: CCTE's 96-well Estrogen Receptor Transactivation Assay without AIME metabolic competence (ERTA luciferase; metabolism negative), Deisenroth Lab (AID 2284025)
Method in brief: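 Metabolism-negative arm: chemicals (0.002–200 uM, 10 points) incubated 2 h with alginate-water microspheres, then medium moved onto VM7Luc4E2 cells for 24 h luciferase read-out. Positive direction vs 17beta-estradiol; n≥4 experiments.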

[7] = CCTE_Deisenroth_AIME_96WELL_CTox_Active: Cytotoxicity Assessment (CTOX) in CCTE's 96-well Estrogen Receptor Transactivation Assay with AIME metabolic competence (metabolism positive), Deisenroth Lab (AID 2284028)
Method in brief: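 Cytotoxicity in VM7Luc4E2 breast cells after 24 h exposure to medium from a 2 h metabolic pre-incubation with induced rat hepatic S9 in alginate microspheres; fluorescent live-cell protease readout, 10-point series 0.002–200 uM, n=4.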

[8] = CCTE_Deisenroth_AIME_96WELL_CTox_Inactive: Cytotoxicity Assessment (CTOX) in CCTE's 96-well Estrogen Receptor Transactivation Assay without AIME metabolic competence (metabolism negative), Deisenroth Lab (AID 2284029)
Method in brief: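 Cytotoxicity in VM7Luc4E2 breast cells was scored as loss of fluorescent signal from a live-cell protease substrate 24 h after exposure, using bidirectional curve fitting. Test media came from a 2 h metabolism-negative pre-incubation (alginate-water, no hepatic S9) of compounds at 0.002-200 uM, with at least four replicates.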

[9] = CCTE_Shafer_MEA_dev_firing_rate_mean: CCTE's Neural Network Formation Assay for Mean Firing Rate, Shafer Lab (AID 2284031; active = hit-call score of the fitted dose curve at least 0.9, where 1 is the maximum; inactive = score below 0.9;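 as to AC50: curve fitted for loss of firing so AC50 reflects decreased mean firing rate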)
Method in brief: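 Extracellular spike frequency, AUC over DIV 5–12 recordings, in rat cortical neuron MEA cultures dosed from plating; loss direction vs DMSO.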

[10] = CCTE_Shafer_MEA_dev_per_burst_spike_percent: CCTE's Neural Network Formation Assay for Percent of Spikes in a Burst, Shafer Lab (AID 2284032; active = hit-call score of the fitted dose curve at least 0.9, where 1 is the maximum; inactive = score below 0.9;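 as to AC50: fitted as a decrease in burst spike percentage below DMSO baseline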)
Method in brief: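 Value is trapezoidal AUC over recordings on days 5, 7, 9 and 12 of the well-mean fraction of spikes falling in single-electrode bursts; rat cortical cultures exposed continuously from plating, treatment renewed DIV 5 and 9, fitted downward against DMSO.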

[11] = CCTE_Shafer_MEA_dev_active_electrodes_number: CCTE's Neural Network Formation Assay for Number of Active Electrodes, Shafer Lab (AID 2284040);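 as to AC50: potency for loss of active electrodes versus DMSO so lower counts are hits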
Method in brief: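 Developing rat cortical networks on MEAs, exposed DIV 0–12. Value is the AUC of active-electrode counts (≥5 spikes/min) from days 5, 7, 9, 12, relative to DMSO.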

[12] = CCTE_Shafer_MEA_acute_per_burst_spike_number_mean: CCTE's Neural Acute Assay for Average Number of Spikes Per Burst, Shafer Lab (AID 2284015; active = hit-call score of the fitted dose curve at least 0.9, where 1 is the maximum; inactive = score below 0.9;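 also: hits are decreases in mean spikes per burst versus baseline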)
Method in brief: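 Rat primary cortical neurons on 48-well MEAs (DIV 13 or 15) were treated with 0.03-40 uM compound at 37 C. Mean spikes per burst over 40 min were recorded before and after exposure and expressed as percent change from baseline, relative to DMSO.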

[13] = CCTE_Shafer_MEA_acute_interburst_interval_mean: CCTE's Neural Acute Assay for Mean Interburst Interval, Shafer Lab (AID 2284016; active = hit-call score of the fitted dose curve at least 0.9, where 1 is the maximum; inactive = score below 0.9;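 also: percent change of mean interburst interval versus each well's own pre-dose baseline; curves fitted for decrease in interburst interval relative to DMSO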)
Method in brief: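 Rat primary cortical neurons on 48-well MEAs at DIV 13 or 15 were exposed acutely to 0.03-40 uM. Spikes detected at 8x rms noise, 37 C. Mean interburst interval from 40 min recordings expressed as percent change from 40 min pre-treatment baseline.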

[14] = CCTE_Shafer_MEA_acute_burst_percentage_mean: CCTE's Neural Acute Assay for Percentage of Spikes in a Burst, Shafer Lab (AID 2284017; active = hit-call score of the fitted dose curve at least 0.9, where 1 is the maximum; inactive = score below 0.9)
Method in brief: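 Primary rat cortical neurons on 48-well MEA plates, treated on DIV 13 or 15 at 0.03-40 uM. Spikes detected at 8x rms noise at 37C; percent change from 40-min baseline to 40-min post-dose recording, fitted versus DMSO.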

[15] = CCTE_Shafer_MEA_acute_burst_percentage_std: CCTE's Neural Acute Assay for Standard Deviation of Burst Percentage, Shafer Lab (AID 2284018; active = hit-call score of the fitted dose curve at least 0.9, where 1 is the maximum; inactive = score below 0.9;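 also: fitted in the negative direction so actives lower burst percentage SD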)
Method in brief: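 Value is percent change from baseline in the across-electrode SD of spikes-in-bursts percentage, wells with >/= 10 active electrodes. Acute 40-min exposure to 0.03-40 uM on DIV 13 or 15 rat cortical cultures, recorded at 37 C after 40-min baseline.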

[16] = CCTE_Shafer_MEA_acute_per_network_burst_spike_number_mean: CCTE's Neural Acute Assay for Average Number of Spikes in a Network Burst, Shafer Lab (AID 2284019; active = hit-call score of the fitted dose curve at least 0.9, where 1 is the maximum; inactive = score below 0.9)
Method in brief: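 Percent change from baseline in mean spikes per network burst, spikes detected at 8x rms noise. Each compound at 0.03-40 uM in at least three wells of rat cortical cultures, recorded 40 min before and 40 min during exposure.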

[17] = CCTE_Shafer_MEA_acute_per_network_burst_spike_number_std: CCTE's Neural Acute Assay for Standard Deviation of Number of Spikes in a Network Burst, Shafer Lab (AID 2284020; active = hit-call score of the fitted dose curve at least 0.9, where 1 is the maximum; inactive = score below 0.9;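 also: fitted for decrease in spike-number SD versus DMSO so actives lower it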)
Method in brief: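 Endpoint: percent change from 40 min baseline in standard deviation of spikes per network burst, after 40 min compound exposure (0.03-40 uM, 37 C). Cortical rat neurons on MEA at DIV 13 or 15; spikes detected at 8x rms noise, 300-5000 Hz band-pass.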

[18] = CCTE_Shafer_MEA_acute_network_burst_percentage: CCTE's Neural Acute Assay for Percentage of Network Bursts, Shafer Lab (AID 2284022; active = hit-call score of the fitted dose curve at least 0.9, where 1 is the maximum; inactive = score below 0.9;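 also: curves fitted for loss so actives lower network burst percentage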)
Method in brief: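 On DIV 13 or 15, at least three wells of rat cortical neurons per compound are dosed at 0.03-40 uM. Spontaneous firing is detected at 8x rms noise for 40 min before and after dosing at 37 C. The percent change in network-burst spike share is reported.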

[19] = CCTE_Shafer_MEA_acute_cross_correlation_HWHM: CCTE's Neural Acute Assay for Cross Correlation at Half Width at Half Maximum, Shafer Lab (AID 2284026; active = hit-call score of the fitted dose curve at least 0.9, where 1 is the maximum; inactive = score below 0.9;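 also: spontaneous network firing of rat primary cortical neurons on multiwell microelectrode arrays; percent change per well from pre-dose baseline in spike cross-correlogram half width; hits are a decrease in cross-correlogram half width relative to DMSO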)
Method in brief: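 Percent change in cross-correlogram half width at half maximum, narrower meaning more synchrony, was derived per well from paired 40-min recordings before and during exposure to 0.03-40 uM compound in rat cortical cultures at 37 C.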

[20] = CCTE_Shafer_MEA_acute_synchrony_index: CCTE's Neural Acute Assay for Synchrony, Shafer Lab (AID 2284027; active = hit-call score of the fitted dose curve at least 0.9, where 1 is the maximum; inactive = score below 0.9;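 also: network synchrony index of spontaneous spiking in primary rat cortical neurons on MEAs; fitted for loss of signal so actives lower synchrony relative to DMSO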)
Method in brief: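 Acute exposure of rat primary cortical neurons (DIV 13 or 15) at 0.03-40 uM. Synchrony index, 40 min before vs after, as % change relative to DMSO control.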

Estrogen receptor (Homo sapiens), sequence (P03372 whole entry, looked up): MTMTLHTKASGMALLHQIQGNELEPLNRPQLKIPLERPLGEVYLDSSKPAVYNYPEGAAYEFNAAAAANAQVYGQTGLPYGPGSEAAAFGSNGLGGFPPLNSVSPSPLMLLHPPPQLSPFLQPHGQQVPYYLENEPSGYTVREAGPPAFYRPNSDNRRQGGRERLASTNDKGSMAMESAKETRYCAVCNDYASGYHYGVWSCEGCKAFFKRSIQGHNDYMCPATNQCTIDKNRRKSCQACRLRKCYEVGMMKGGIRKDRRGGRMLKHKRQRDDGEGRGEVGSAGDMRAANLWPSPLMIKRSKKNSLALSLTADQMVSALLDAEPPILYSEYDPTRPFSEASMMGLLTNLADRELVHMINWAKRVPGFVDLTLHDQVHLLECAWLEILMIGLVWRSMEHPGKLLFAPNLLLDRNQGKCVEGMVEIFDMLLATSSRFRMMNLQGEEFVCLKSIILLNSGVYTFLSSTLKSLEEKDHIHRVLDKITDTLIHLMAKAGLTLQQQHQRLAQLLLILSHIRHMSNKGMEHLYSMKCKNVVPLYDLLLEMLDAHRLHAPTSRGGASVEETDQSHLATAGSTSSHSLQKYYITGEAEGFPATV

Cc1cccc([N+](=O)[O-])c1C
outcome [1]: inactive | outcome [2]: inactive | outcome [3]: inactive | outcome [4]: inactive

O=c1c(O)c(-c2ccc(O)c(O)c2)oc2cc(O)cc(O)c12
outcome [1]: inactive | AC50 [2]: 139 µM (active) | AC50 [3]: 54.5 µM (active) | AC50 [4]: 13.5 µM (active)

CCOc1ccc2c(c1)C(C)=CC(C)(C)N2
outcome [1]: inactive | outcome [2]: inactive | outcome [3]: inactive

Cc1ccc(N(C)C)cc1
outcome [1]: inactive | outcome [2]: inactive | outcome [3]: inactive | outcome [4]: inactive

CCCCCCC(=O)OCC
outcome [2]: inactive | outcome [4]: inactive

COc1cc(/C=C/C(=O)CC(=O)/C=C/c2ccc(O)c(OC)c2)ccc1O
outcome [5]: inactive | outcome [6]: inactive | AC50 [7]: 63 µM (active) | AC50 [8]: 93.8 µM (active)

CC1(C)CC(N=C=O)CC(C)(CN=C=O)C1 (stereo not given)
outcome [2]: inactive | outcome [4]: inactive

COCCOCCOC
outcome [1]: inactive | outcome [2]: inactive | outcome [3]: inactive | outcome [4]: inactive

O=c1[nH]cc(F)c(=O)[nH]1
AC50 [9]: 4.24 µM (active) | AC50 [10]: 1.47 µM (active) | outcome [2]: inactive | outcome [3]: inactive | AC50 [11]: 2.59 µM (active) | outcome [4]: inactive

Cc1ccc(C)c(C)c1
outcome [2]: inactive | outcome [4]: inactive

COc1ccc(C)cc1N
outcome [2]: inactive | outcome [4]: inactive

Cc1cc(=O)[nH]c(=S)[nH]1
outcome [9]: inactive | outcome [10]: inactive | outcome [1]: inactive | outcome [2]: inactive | outcome [3]: inactive | outcome [11]: inactive | outcome [4]: inactive

CC(C)c1ccc(C(=O)N=C(N)N)cc1S(C)(=O)=O
outcome [9]: inactive | outcome [10]: inactive | outcome [11]: inactive

COc1cccc2c1C(=O)c1c(O)c3c(c(O)c1C2=O)C[C@@](O)(C(=O)CO)C[C@@H]3O[C@H]1C[C@H](N)[C@H](O)[C@H](C)O1
AC50 [7]: 51.6 µM (active) | AC50 [8]: 68.2 µM (active)

CCNc1cccc(C)c1
outcome [2]: inactive | outcome [3]: inactive | outcome [4]: inactive

CCCCCCCC=O
AC50 [2]: 25.7 µM (active) | AC50 [4]: 15.6 µM (active)

C[C@]12C=CC(=O)C=C1CC[C@@H]1[C@@H]2C(=O)C[C@@]2(C)[C@H]1CC[C@]2(O)C(=O)CO
outcome [1]: inactive | outcome [2]: inactive | outcome [3]: inactive | outcome [4]: inactive

NCCO
outcome [1]: inactive | outcome [2]: inactive | outcome [3]: inactive | outcome [4]: inactive

CCCCOC(=O)CCCCCCCCC(=O)OCCCC
outcome [1]: inactive | outcome [2]: inactive | outcome [3]: inactive | outcome [4]: inactive

CC1(C)NC(=O)NC1=O
outcome [1]: inactive | outcome [2]: inactive | outcome [3]: inactive | outcome [4]: inactive

COc1cc(C=O)ccc1O
outcome [1]: inactive | outcome [2]: inactive | outcome [4]: inactive

CNC(=O)[C@H]1O[C@@H](n2cnc3c(NCc4cc(Cl)ccc4OCc4cc(C)no4)ncnc32)[C@H](O)[C@@H]1N
outcome [1]: inactive | outcome [2]: inactive | outcome [4]: inactive

CC1=C(/C=C/C(C)=C/C=C/C(C)=C/CO)C(C)(C)CCC1
outcome [2]: inactive | outcome [3]: inactive | outcome [4]: inactive

OC[C@@H](O)[C@@H](O)[C@H](O)[C@H](O)CO
outcome [9]: inactive | outcome [10]: inactive | outcome [11]: inactive

CCCCCC(=O)O
outcome [2]: inactive | outcome [3]: inactive | outcome [4]: inactive

Clc1cc(Cl)c(Cl)cc1Cl
outcome [12]: inactive | outcome [13]: inactive | outcome [14]: inactive | outcome [15]: inactive | outcome [16]: inactive | outcome [17]: inactive | outcome [18]: inactive | outcome [19]: inactive | outcome [20]: inactive | outcome [2]: inactive | outcome [4]: inactive

Cc1cccc(C)c1O
outcome [1]: inactive | outcome [2]: inactive | outcome [3]: inactive | outcome [4]: inactive
